What all share (experiment): NCI-60 one-dose screen, 48 h (100 = growth as untreated, 0 = no growth, -100 = all killed)
One assay deals with SK-MEL-2 melanoma. The conditions noted are these: 10 µM unless noted.
The next assay has as its system SN12C renal. The conditions noted are these: 10 µM unless noted.
The next assay deals with UO-31 renal. The settings on record: 10 µM unless noted.
Another assay concerns TK-10 renal. The conditions noted are these: 10 µM unless noted.
The next assay relates to ACHN renal. The settings on record: 10 µM unless noted.
For the next assay, the system named is CAKI-1 renal. The settings on record: 10 µM unless noted.
Another assay concerns A498 renal. The conditions noted are these: 10 µM.
Another assay concerns HL-60(TB) leukemia. The settings on record: 10 µM unless noted.
The next assay deals with MOLT-4 leukemia. The settings on record: 10 µM unless noted.
The subject of another assay is SR leukemia. The conditions noted are these: 10 µM unless noted.
Another assay deals with RPMI-8226 leukemia. The conditions noted are these: 10 µM unless noted.
Another assay concerns OVCAR-8 ovarian. The settings on record: 10 µM unless noted.
Another assay has as its system OVCAR-5 ovarian. The settings on record: 10 µM unless noted.
The test system of the next assay is OVCAR-4 ovarian. The conditions noted are these: 10 µM unless noted.
The next assay deals with SK-OV-3 ovarian. The settings on record: 10 µM unless noted.
The next assay deals with IGROV1 ovarian. The conditions noted are these: 10 µM unless noted.
For another assay, the system named is OVCAR-3 ovarian. The conditions noted are these: 10 µM unless noted.
Another assay has as its system CCRF-CEM leukemia. The settings on record: 10 µM unless noted.
A further assay concerns HS 578T breast. The settings on record: 10 µM unless noted.
In another assay the test system is EKVX NSCLC. The settings on record: 10 µM unless noted.

This is part of a sample that, as a whole, favours compounds with a hit. Of some 83,000 tested, about 20% had one in any assay.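 A percent growth of 40 corresponds to 60% growth inhibition; 0 means no net growth; -100 means all cells died. Active threshold: below 10.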 A number with no mark means an inactive call. Activity calls are given as the source filed them.

`ClCCN(CCCl)Cc1ccc(Nc2ccnc3cc(Cl)ccc23)cc1`: the growth is -19.5% (active) with SK-MEL-2 melanoma; 18.8% in the assay on SN12C renal; 34.6% in the assay on UO-31 renal; 59.5% in the assay with TK-10 renal; 5.15% (active) with ACHN renal; -32.8% (active) in the assay with CAKI-1 renal. For the same compound, the growth was 77.1% in the assay on A498 renal; -38.6% (active) in the assay with HL-60(TB) leukemia; -33.5% (active) in the assay with MOLT-4 leukemia; -15.9% (active) in the assay with SR leukemia; 0.54% (active) in the assay with RPMI-8226 leukemia; 37.9% with OVCAR-8 ovarian. Besides, the growth is 74.1% in the assay with OVCAR-5 ovarian; 48.2% with OVCAR-4 ovarian; 53.5% with SK-OV-3 ovarian; 55.4% with IGROV1 ovarian; 39.7% in the assay with OVCAR-3 ovarian.

For the compound `O=C(c1ccccc1O)c1[nH]c(Cl)c(Cl)c1-n1c(C(=O)c2ccccc2O)cc(Cl)c1Cl`, the growth in the assay with SK-MEL-2 melanoma is -36.9% (active); in the assay with SN12C renal, -14.2% (active); in the assay on UO-31 renal, -3.72% (active); in the assay on TK-10 renal, 6.68% (active); in the assay with ACHN renal, -9.76% (active); in the assay on CAKI-1 renal, -11.1% (active). The growth was -33.3% (active) with A498 renal; 3.92% (active) with CCRF-CEM leukemia; -1.12% (active) in the assay on MOLT-4 leukemia; 8.12% (active) in the assay with SR leukemia; -30.1% (active) with RPMI-8226 leukemia; 8.28% (active) with OVCAR-8 ovarian. Further, the growth was 18.5% with OVCAR-5 ovarian; 14.5% in the assay on OVCAR-4 ovarian; -5.75% (active) in the assay on SK-OV-3 ovarian; 23% in the assay on IGROV1 ovarian; -16.9% (active) in the assay on HS 578T breast.

Turning to `O=C(O)CNC(=O)C(Cl)(Cl)Cl`, the growth in the assay on SK-MEL-2 melanoma was 111%; with SN12C renal, 100%; in the assay on UO-31 renal it was 87.6%; in the assay on TK-10 renal it was 95.6%; with ACHN renal, 92.7%; in the assay with CAKI-1 renal, 89.1%. In addition, the growth in the assay on A498 renal is 96.2%; with HL-60(TB) leukemia, 80.8%; in the assay on MOLT-4 leukemia it was 91.7%; in the assay on SR leukemia it was 89.8%; in the assay on RPMI-8226 leukemia, 92.3%; in the assay with OVCAR-8 ovarian, 90.3%. The growth with OVCAR-5 ovarian was 97.1%; with OVCAR-4 ovarian, 99.5%; in the assay with SK-OV-3 ovarian, 108%; in the assay with IGROV1 ovarian, 100%; in the assay on OVCAR-3 ovarian it was 108%.

Take `COc1ccc(/C=C\c2cc(OC)c(OC)c(OC)c2)c(NS(=O)(=O)c2ccc(C)cc2)c1O`: the growth was -6.34% (active) in the assay with SK-MEL-2 melanoma; 35.6% in the assay on SN12C renal; 53.4% in the assay with UO-31 renal; 65.2% with TK-10 renal; 23.7% in the assay with ACHN renal; 19.8% with CAKI-1 renal. The growth was 9.18% (active) with HL-60(TB) leukemia; 21.9% in the assay with CCRF-CEM leukemia; 20.8% in the assay with MOLT-4 leukemia; 17.2% in the assay with SR leukemia; 31.5% in the assay on RPMI-8226 leukemia; 25.1% in the assay with OVCAR-8 ovarian. Moreover, the growth in the assay on OVCAR-5 ovarian is 38.8%; in the assay on OVCAR-4 ovarian, 31.5%; with SK-OV-3 ovarian it was 25.1%; in the assay on IGROV1 ovarian it was 32.2%; with OVCAR-3 ovarian, -30.9% (active); in the assay with HS 578T breast, 39.9%.

As for `CC(C)CCC1(CCCl)C(=O)NC(=O)NC1=O`, the growth in the assay on SK-MEL-2 melanoma was 104%; with SN12C renal, 95.6%; with UO-31 renal, 91%; in the assay on TK-10 renal it was 100%; in the assay on ACHN renal, 102%; with CAKI-1 renal it was 94.6%. The growth with A498 renal was 89.4%; with CCRF-CEM leukemia, 95.3%; with MOLT-4 leukemia it was 112%; with SR leukemia it was 102%; with RPMI-8226 leukemia it was 103%; in the assay on OVCAR-8 ovarian it was 101%. Besides, the growth in the assay with OVCAR-5 ovarian was 101%; in the assay with OVCAR-4 ovarian it was 99.4%; in the assay on SK-OV-3 ovarian it was 102%; with IGROV1 ovarian, 108%; with OVCAR-3 ovarian, 116%; in the assay on HS 578T breast, 106%.

With `COc1ccc(-n2c(C)nc3cc(OC)c(OC)cc3c2=O)cc1OC`, the growth with EKVX NSCLC is 108%; with SN12C renal, 105%; in the assay on UO-31 renal it was 94.4%; in the assay with TK-10 renal, 102%; in the assay with ACHN renal, 109%; with CAKI-1 renal, 97.3%. In addition, the growth is 95.8% with A498 renal; 100% in the assay on HL-60(TB) leukemia; 98.1% with CCRF-CEM leukemia; 97.2% in the assay on MOLT-4 leukemia; 95.5% in the assay with SR leukemia; 104% in the assay with RPMI-8226 leukemia. Also, the growth is 102% with OVCAR-8 ovarian; 104% with OVCAR-5 ovarian; 101% in the assay with OVCAR-4 ovarian; 102% in the assay with SK-OV-3 ovarian; 102% with IGROV1 ovarian; 106% in the assay with OVCAR-3 ovarian. Also, the growth in the assay on HS 578T breast is 101%.

As to `CCNc1nc(Cl)nc(NCC)n1`, the growth was 86.5% in the assay on EKVX NSCLC; 102% with SN12C renal; 77.1% in the assay on UO-31 renal; 116% in the assay with TK-10 renal; 102% in the assay with ACHN renal; 77.3% in the assay with CAKI-1 renal. Besides, the growth was 95.8% with A498 renal; 98.4% in the assay on HL-60(TB) leukemia; 96.8% in the assay on CCRF-CEM leukemia; 69.8% with MOLT-4 leukemia; 75.8% with SR leukemia; 94.3% with RPMI-8226 leukemia. The growth in the assay with OVCAR-5 ovarian is 104%; in the assay on OVCAR-4 ovarian it was 95.6%; in the assay on SK-OV-3 ovarian it was 109%; in the assay with OVCAR-3 ovarian, 108%; with HS 578T breast, 96.8%.

For `C/C1=C/C(=O)O[C@@H]2C[C@@H](CC[C@H](C)/C=C\C=C\CC1)O[C@@](O)([C@@H]1CSC(=O)N1CO)C2`, the growth in the assay on EKVX NSCLC is 6.56% (active); in the assay on SN12C renal it was 47.8%; with UO-31 renal, -83.5% (active); in the assay with TK-10 renal, -39.1% (active); in the assay on ACHN renal, 10.6%; in the assay on CAKI-1 renal, -48.3% (active). Also, the growth with A498 renal is -46.2% (active); in the assay with HL-60(TB) leukemia it was 28.2%; in the assay with CCRF-CEM leukemia, 11.1%; in the assay with MOLT-4 leukemia, 33.4%; in the assay with RPMI-8226 leukemia it was 50.7%; with OVCAR-8 ovarian it was 42.8%. Further, the growth in the assay on OVCAR-5 ovarian is -3.16% (active); in the assay with OVCAR-4 ovarian, 20.4%; with SK-OV-3 ovarian, -14.1% (active); in the assay with OVCAR-3 ovarian, -7.34% (active); in the assay with HS 578T breast, -48.7% (active).

For the compound `COc1cc(/C=C\c2cc(OC)c(OC)c(OC)c2)cc(N/C=C\C(=O)c2cc(OC)c(OC)c(OC)c2)c1OC`, the growth in the assay on SK-MEL-2 melanoma is 15.9%; with SN12C renal, 36.9%; in the assay with UO-31 renal, 22.3%; in the assay on TK-10 renal it was 55.1%; in the assay with ACHN renal, 28.9%; with A498 renal, -12.4% (active). In addition, the growth was 8.89% (active) in the assay with CCRF-CEM leukemia; 28.7% in the assay with MOLT-4 leukemia; -5.44% (active) in the assay on SR leukemia; 22.8% with RPMI-8226 leukemia; 41.2% with OVCAR-8 ovarian; 31.8% in the assay on OVCAR-5 ovarian. Moreover, the growth in the assay on SK-OV-3 ovarian was 21.3%; in the assay on IGROV1 ovarian it was 15.6%; in the assay with OVCAR-3 ovarian, 9.78% (active); in the assay with HS 578T breast it was 1.26% (active).

For the origin of these results see PubChem BioAssay (NCI).
